Results on 9 molecules are retold here after PubChem BioAssay (NCI).

Molecules are shown by their SMILES. About 79,000 compounds went through this panel and 15% of them were active in at least one assay; those are over-represented in the sample as a whole. A number with no mark means an inactive call. Active and inactive are the calls of the source. Cut-off read from the data, not from the text of the source: active = growth inhibition above about 70%; inactive = the rest.

The nature of experiment [1]: NCI Yeast Anticancer Drug Screen. Data for the rad50 strain (AID 155).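 Note: 0% = growth of vehicle-only cultures of the same strain.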 The note with it: S. cerevisiae rad50 strain growth inhibition, hits give high values. A digest of the protocol: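 Compounds were tested on a yeast strain with an engineered DNA damage repair alteration; the reported value is growth inhibition normalised to vehicle treatment.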
Experiment [2] is described as follows: NCI Yeast Anticancer Drug Screen. Data for the mec2-1 strain (AID 157). The note with it: S. cerevisiae mec2-1 strain, hits give high values. A digest of the protocol:
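Test agents were screened against the mec2-1 yeast strain, with defined DNA repair or cell cycle alteration. Growth was scored as inhibition against vehicle-only controls.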

The nature of experiment [3]: NCI Yeast Anticancer Drug Screen. Data for the sgs1 mgt1 strain (AID 161).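 Note: 0% = growth of cultures given vehicle only.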 As to conditions: S. cerevisiae sgs1 mgt1 strain, hits give high values. Summed up: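 Genetically altered yeast, compound exposure, growth inhibition relative to vehicle.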
A short description of experiment [4]: NCI Yeast Anticancer Drug Screen. Data for the cln2 rad14 strain (AID 165).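 Note: 0% = growth equal to vehicle treated cultures.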 The note with it: S. cerevisiae cln2 rad14 strain, hits give high values. Summed up:
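Growth of compound-exposed yeast (cln2 rad14 genotype) measured and expressed as inhibition relative to vehicle.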

Experiment [5] is described as follows: NCI Yeast Anticancer Drug Screen. Data for the bub3 strain (AID 167). The note with it: S. cerevisiae bub3 mutant strain, hits give high values. A digest of the protocol:
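Growth of a checkpoint-deficient yeast mutant is measured after compound exposure. Values represent inhibition relative to vehicle.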

The nature of experiment [6]: NCI Yeast Anticancer Drug Screen. Data for the mlh1 rad18 strain (AID 175). As to conditions: S. cerevisiae mlh1 rad18 strain growth inhibition, hits give high values. Summed up:
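In this whole-cell yeast screen, a strain with altered DNA damage repair is challenged with compound, and its growth is measured against matched vehicle-treated controls.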

[7] abbreviates: at 5.0 µM (retest, dose inferred, filed as 0.5).
Setting [8] is: at 50.0 µM (retest, dose inferred, filed as 5.0).

Turning to `CCOC(=O)CC1=NC(=Nc2ccc(Cl)c(Cl)c2)SC1`, the growth inhibition in experiment [1] (setting [7]) is 0%; in experiment [1] (setting [8]) it was 95% (active); in experiment [1] (at 50.0 µM) it was 96.2% (active); in experiment [2] (setting [7]) it was -3%; in experiment [2] (setting [8]), 98% (active); in experiment [2] (at 50.0 µM), 99% (active). The growth inhibition in experiment [3] (setting [7]) is 0%; in experiment [3] (setting [8]) it was 98% (active); in experiment [3] (at 50.0 µM) it was 99.1% (active); in experiment [4] (setting [7]), -5%; in experiment [4] (setting [8]) it was 94% (active); in experiment [4] (at 50.0 µM) it was 96.6% (active). In addition, the growth inhibition is 4% in experiment [5] (setting [7]); 98% (active) in experiment [5] (setting [8]); 97.7% (active) in experiment [5] (at 50.0 µM); -2% in experiment [6] (setting [7]); 98% (active) in experiment [6] (setting [8]); 98.3% (active) in experiment [6] (at 50.0 µM).

`COc1ccc(C2C3=C(CCCC3=O)Oc3cc4c(cc32)OCO4)c(OC)c1` (configuration not stated): the growth inhibition in experiment [1] (setting [7]) is 17%; in experiment [1] (setting [8]), 92% (active); in experiment [1] (at 50.0 µM) it was 3.95%; in experiment [2] (setting [7]), -3%; in experiment [2] (setting [8]) it was 90% (active); in experiment [2] (at 50.0 µM), 18.8%. Further, the growth inhibition is 6% in experiment [3] (setting [7]); 92% (active) in experiment [3] (setting [8]); -11.7% in experiment [3] (at 50.0 µM); 6% in experiment [4] (setting [7]); 88% (active) in experiment [4] (setting [8]); -6.1% in experiment [4] (at 50.0 µM). Moreover, the growth inhibition in experiment [5] (setting [7]) was 8%; in experiment [5] (setting [8]), 94% (active); in experiment [5] (at 50.0 µM) it was 1.05%; in experiment [6] (setting [7]), 4%; in experiment [6] (setting [8]), 92% (active); in experiment [6] (at 50.0 µM) it was 8.95%.

For the molecule `COc1ccc(CSC(=S)Nc2ccccc2C(F)(F)F)cc1`, the growth inhibition in experiment [1] (setting [7]) was 8%; in experiment [1] (setting [8]) it was 93% (active); in experiment [1] (at 50.0 µM), 98.3% (active); in experiment [2] (setting [7]) it was 6%; in experiment [2] (setting [8]), 97% (active); in experiment [2] (at 50.0 µM), 99.2% (active). The growth inhibition in experiment [3] (setting [7]) was 1%; in experiment [3] (setting [8]), 99% (active); in experiment [3] (at 50.0 µM), 99.2% (active); in experiment [4] (setting [7]) it was -1%; in experiment [4] (setting [8]) it was 94% (active); in experiment [4] (at 50.0 µM) it was 98.6% (active). Besides, the growth inhibition in experiment [5] (setting [7]) is -3%; in experiment [5] (setting [8]), 96% (active); in experiment [5] (at 50.0 µM), 99% (active); in experiment [6] (setting [7]), 4%; in experiment [6] (setting [8]) it was 95% (active); in experiment [6] (at 50.0 µM) it was 99% (active).

Regarding `O=C(CCl)N(Cc1ccccc1)Cc1ccccc1`, the growth inhibition in experiment [1] (setting [7]) is -2%; in experiment [1] (setting [8]), 92% (active); in experiment [1] (at 50.0 µM) it was 84% (active); in experiment [2] (setting [7]) it was -1%; in experiment [2] (setting [8]) it was 95% (active); in experiment [2] (at 50.0 µM), 92.1% (active). Moreover, the growth inhibition in experiment [3] (setting [7]) was -8%; in experiment [3] (setting [8]), 94% (active); in experiment [3] (at 50.0 µM), 89.5% (active); in experiment [4] (setting [7]), 2%; in experiment [4] (setting [8]) it was 84% (active); in experiment [4] (at 50.0 µM) it was 42.5%. For the same molecule, the growth inhibition in experiment [5] (setting [7]) is 6%; in experiment [5] (setting [8]), 92% (active); in experiment [5] (at 50.0 µM) it was 85% (active); in experiment [6] (setting [7]), -1%; in experiment [6] (setting [8]) it was 92% (active); in experiment [6] (at 50.0 µM), 78.6% (active).

Regarding `C=CC(=C)OC`, the growth inhibition in experiment [1] (setting [7]) is 0%; in experiment [1] (setting [8]), 14%; in experiment [1] (at 50.0 µM), 10.4%; in experiment [2] (setting [7]) it was -8%; in experiment [2] (setting [8]), 0%; in experiment [2] (at 50.0 µM) it was 20.3%. The growth inhibition in experiment [3] (setting [7]) is -2%; in experiment [3] (setting [8]) it was 1%; in experiment [3] (at 50.0 µM), 19.1%; in experiment [4] (setting [7]), 1%; in experiment [4] (setting [8]), 8%; in experiment [4] (at 50.0 µM), 69.9%. Moreover, the growth inhibition in experiment [5] (setting [7]) is 2%; in experiment [5] (setting [8]), -2%; in experiment [5] (at 50.0 µM), 39%; in experiment [6] (setting [7]), 2%; in experiment [6] (setting [8]) it was 4%; in experiment [6] (at 50.0 µM), 7.5%.

As for `C[N+](C)(C)CCCCCCCCCCC(=O)N/N=C/c1ccc([N+](=O)[O-])o1`, the growth inhibition in experiment [1] (setting [7]) is 6%; in experiment [1] (setting [8]) it was 8%; in experiment [1] (at 50.0 µM), 9.85%; in experiment [2] (setting [7]) it was 2%; in experiment [2] (setting [8]), 7%; in experiment [2] (at 50.0 µM), 4.35%. Further, the growth inhibition in experiment [3] (setting [7]) is 6%; in experiment [3] (setting [8]), 18%; in experiment [3] (at 50.0 µM), 48.9%; in experiment [4] (setting [7]), 2%; in experiment [4] (setting [8]), 2%; in experiment [4] (at 50.0 µM), 32.3%. The growth inhibition in experiment [5] (setting [7]) was 0%; in experiment [5] (setting [8]) it was -3%; in experiment [5] (at 50.0 µM), -3.85%; in experiment [6] (setting [7]), 9%; in experiment [6] (setting [8]) it was 15%; in experiment [6] (at 50.0 µM) it was 64.6%.

As to `Clc1c2ccccc2cc2cccnc12`, the growth inhibition in experiment [1] (setting [7]) was 17%; in experiment [1] (setting [8]) it was 90% (active); in experiment [1] (at 50.0 µM) it was 50.2%; in experiment [2] (setting [7]), 7%; in experiment [2] (setting [8]) it was 26%; in experiment [2] (at 50.0 µM), 54.6%. Further, the growth inhibition was 6% in experiment [3] (setting [7]); 81% (active) in experiment [3] (setting [8]); 48.8% in experiment [3] (at 50.0 µM); 3% in experiment [4] (setting [7]); 40% in experiment [4] (setting [8]); 36% in experiment [4] (at 50.0 µM). The growth inhibition in experiment [5] (setting [7]) was 3%; in experiment [5] (setting [8]) it was 71% (active); in experiment [5] (at 50.0 µM), 76% (active); in experiment [6] (setting [7]), 17%; in experiment [6] (setting [8]) it was 86% (active); in experiment [6] (at 50.0 µM), 67.2%.

In the case of `O=C1OC(c2ccccc2)(c2ccccc2)Cc2ccccc21`, the growth inhibition in experiment [1] (setting [7]) was -4%; in experiment [1] (setting [8]), 20%; in experiment [1] (at 50.0 µM) it was 94% (active); in experiment [2] (setting [7]), -9%; in experiment [2] (setting [8]) it was -4%; in experiment [2] (at 50.0 µM), 96% (active). Also, the growth inhibition in experiment [3] (setting [7]) is -7%; in experiment [3] (setting [8]), -16%; in experiment [3] (at 50.0 µM), 91% (active); in experiment [4] (setting [7]) it was -4%; in experiment [4] (setting [8]) it was 7%; in experiment [4] (at 50.0 µM), 91.3% (active). The growth inhibition in experiment [5] (setting [7]) was -27%; in experiment [5] (setting [8]), -13%; in experiment [5] (at 50.0 µM) it was 90.8% (active); in experiment [6] (setting [7]), -21%; in experiment [6] (setting [8]) it was 8%; in experiment [6] (at 50.0 µM) it was 94.8% (active).

On to `C[n+]1c(-c2ccc(/C=N/NC(=O)c3ccc(C(=O)N/N=C/c4ccc(-c5cn6ccccc6[n+]5C)cc4)nc3)cc2)cn2ccccc21`, for which the growth inhibition is 35% in experiment [1] (setting [7]); 99% (active) in experiment [1] (setting [8]); 99.2% (active) in experiment [1] (at 50.0 µM); 14% in experiment [2] (setting [7]); 99% (active) in experiment [2] (setting [8]); 98.8% (active) in experiment [2] (at 50.0 µM). For the same molecule, the growth inhibition in experiment [3] (setting [7]) is 35%; in experiment [3] (setting [8]), 99% (active); in experiment [3] (at 50.0 µM) it was 98.8% (active); in experiment [4] (setting [7]) it was 34%; in experiment [4] (setting [8]) it was 99% (active); in experiment [4] (at 50.0 µM), 99% (active). Also, the growth inhibition is 24% in experiment [5] (setting [7]); 99% (active) in experiment [5] (setting [8]); 98.9% (active) in experiment [5] (at 50.0 µM); 50% in experiment [6] (setting [7]); 99% (active) in experiment [6] (setting [8]); 99.1% (active) in experiment [6] (at 50.0 µM).
